Measured values as given in PubChem BioAssay AID1345085 (National Center for Advancing Translational Sciences (NCATS), 2018).
Results filed as inconclusive are left out. A call without a number means that no potency is given here. Activity calls are given as the source filed them. Calls follow the shape of the dose curve; as a rule, active = well fitted cell-killing curve with a large enough effect; inconclusive = small, poorly fitted or top-dose-only effect, or effect the other way; inactive = no such curve, though single readings can be large or run the other way.

The compounds below were run on C33A (assay: Confirmatory qHTS for gynecologic anti-cancer compounds from libraries of approved drugs and bioactive compounds). Conditions: gynecologic cancer cell panel viability, ATPlite luminescence, 48 h; series mostly up to 57.6 µM.
Outline: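 1,000 cells/well; 16 h pre-incubation 37 C, 5% CO2; pin-transferred cpd in DMSO, 11 conc (1:3), 57.5 uM–0.977 nM; 48 h; ATPlite, 15 min RT; luminescence → IC50.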
Also: nearly all actives have a fitted effect of over 55% in size.
Potency is read from the fitted curve at half-maximal effect.

For `CCC(=O)O[C@H]1CC[C@H]2[C@@H]3CCC4=CC(=O)CC[C@]4(C)[C@H]3CC[C@]12C`, which Potency is on record?
The Potency was “inactive”.

Which Potency does the source give for `C/C=C(/C)C(=O)O[C@H]1C(C)=C2[C@H]([C@@H]1OC(=O)CCCCCCC)[C@@](C)(OC(C)=O)C[C@H](OC(=O)CCC)[C@@]1(O)[C@H]2OC(=O)[C@@]1(C)O` here?
Its Potency is 21.7 µM (active).

Which Potency does the source give for `Cc1sc2c(c1C)C(c1ccc(Cl)cc1)=NC(CC(=O)OC(C)(C)C)c1nnc(C)n1-2` (stereo unspecified) here?
Its Potency is “inactive”.

Which Potency does the source give for `C[C@]12CC[C@H]3[C@@H](CCC4=CC(=O)CC[C@@H]43)[C@@H]1CC[C@@H]2OC(=O)CCc1ccccc1` here?
Its Potency is “inactive”.

`CCNC(=O)C[C@@H]1N=C(c2ccc(Cl)cc2)c2cc(OC)ccc2-n2c(C)nnc21` was tested. Which Potency did it give?
Its Potency is “inactive”.

How did the Potency turn out when `CCN1CCN(C(=O)Cc2ccc(Nc3ncc(F)c(Nc4ccc(C(=O)Nc5ccccc5Cl)cc4)n3)cc2)CC1` was run?
The Potency was “inactive”.
